The list is a sample of the results.
aSyn UTR act: Activators working through SNCA 5'UTR binding (MLPCN); alpha-synuclein 5'UTR reporter, activators screen; activity score, % (tested at 7.5 µM), hits read low; 300,000 compounds, 7.1% hits; AID 1814; in the data active = activity score below about -60%
An asterisk follows results filed as active.

SMILES	aSyn UTR act
[O-][n+]1c2ccccc2c2n1CCCN=C2c1ccc(Cl)cc1	-149*
Cc1cccc(C(=O)Nc2cccc(OC(=O)c3cccc(C)c3)c2)c1	-115*
CCC1=C/C(=C/N(C)c2ccccc2)C(=O)S1	-62*
Cc1cnn(-c2cc(Oc3ccccc3)ncn2)c1	-216*
O=C(c1cc(-c2cccc(O)c2)on1)N1CCCC1	-106*
CCc1ccc(-n2nc3ccc(NC(=O)c4ccc5c(c4)OCO5)cc3n2)cc1	-66*
Nc1c(-c2ccccc2)cnn1-c1ccccc1	-110*
CCOc1ccc(-c2ccc(/C=C3/C(=N)N4C=CSC4=NC3=O)o2)c([N+](=O)[O-])c1	-72*
COc1cc(OC)cc(-c2cc3nc(C)cc(N4CCN(C(=O)c5ccco5)CC4)n3n2)c1	-70*
c1ccc(-c2noc(-c3cccnc3)n2)cc1	-198*
O=C(Nc1sc2c(c1C(=O)O)CCCC2)c1ccc(F)cc1	-94*
O=C(COc1ccc(Br)cc1Cl)NC(=O)Nc1ccc2c(c1)OCCO2	-72*
O=C(O)c1ccc(N/N=C/c2ccc(-c3ccc(Cl)cc3Cl)o2)cc1	-62*
CCN(CC)C(=O)c1cc(-c2ccc(Br)cc2)on1	-152*
CC(C)CC(=O)NC(=S)Nc1sc2c(c1C(N)=O)CCC2	-100*
O=C1NC(=Nc2ccccc2)/C(=C/c2ccco2)S1	-65*
CC(C)c1ccc(NC(=O)CSc2ncccc2C(=O)Oc2cccc([N+](=O)[O-])c2)cc1	-115*
Cc1nc(-c2ccccn2)sc1C(=O)Nc1ccc(Cl)c(Cl)c1	-78*
Cc1ccc(C(=O)COc2ccccc2N2C(=O)c3ccccc3C2=O)cc1	-127*
COc1ccc2c(c1)C1OCCC1C(c1ccco1)N2 (configuration not stated)	-76*
Clc1ccc(Nc2nc(C3CC3)cs2)cc1	-190*
CC1CCN(S(=O)(=O)N2CCC(C(=O)NC3CCCC3)CC2)CC1	-97*
Cc1cc(C(=O)N/N=C\c2cc(C(C)(C)C)ccc2O)n[nH]1	75
CCOc1cc(/C=N/NC(N)=S)cc(Br)c1OCc1ccccc1C	-74*
CCCc1n[nH]c2c1/C(=N/O)CC(c1ccccc1)C2 (configuration not stated)	69
SMILES	aSyn UTR act
O=C(c1cccc(-c2nnc(-c3ccccc3)o2)c1)N1CCCCC1	-76*
Nc1nn(-c2ccccc2)c(N)c1N=Nc1ccccc1	-106*
CCc1ccc(C(=O)CN2CCSC2=N)cc1	-109*
COc1ccc(C(=O)Nc2nc3ccccc3[nH]2)cc1	71
Cc1ccc(NC(=O)C2Cc3ccccc3O/C2=N\O)cc1C (configuration not stated)	-127*
Nc1ccc(C(=O)N/N=C/c2cn(Cc3ccc(F)cc3)c3ccccc23)cc1	64
CN(C)C(CNC(=O)c1cc2ccccc2oc1=O)c1ccccc1 (configuration not stated)	-162*
COc1ccc(NC(=O)c2ccccn2)cc1OC	-88*
Cc1ccc(NC(=O)c2ccccc2NC(=O)c2cccs2)cc1	-80*
COc1cccc(Nc2ncnc3sc(C)cc23)c1	-126*
O=C(/C=C/c1ccc(Cl)cc1)N1CCOCC1	-76*
COc1ccc(OCc2cc(C(=O)N3CCC(c4ccccc4)CC3)no2)c(Cl)c1	-63*
O=C(Nc1ccc(Cl)cn1)c1ccc2ccccc2n1	-96*
Cc1cc(C)c2nc(C)cc(N/N=C/c3ccc(O)cc3)c2c1	112
COC(=O)c1ccc(COn2nnc3ccccc32)cc1	-130*
CSc1nsc(SCC(=O)Nc2ccccc2F)n1	-63*
CCOc1ccc2nc(NC(=O)C3=NNC(=O)CC3)sc2c1	-73*
CC(=O)C1=NOC(CNc2ncc(C(F)(F)F)cc2Cl)C1 (configuration not stated)	-86*
Cc1ccc(C(=O)N/C(=C\c2ccccc2)C(=O)OCc2ccccc2)cc1	-122*
Brc1ccccc1-n1nnc(-c2cccnc2)n1	-76*
COc1ccc2c(c1)CC/C(=C\C=C\c1ccccc1)C2=O	-64*
O=c1c(O)c(-c2ccc(O)cc2)oc2cc(O)cc(O)c12	-100*
Cc1cc(N/N=C/c2ccc(O)c(C)c2O)nc(-c2ccccc2O)n1	87
COc1ccc(C2=NN3C(C2)c2ccccc2OC32C(=O)N(C)c3ccccc32)cc1 (configuration not stated)	-131*
COc1ccc(NC(=O)c2cc(C)nn2-c2ccccc2)cc1	-73*
SMILES	aSyn UTR act
Nc1nnc(COc2ccc(Br)cc2Br)s1	-98*
CCOC(=O)CNC(=O)c1cc(-c2ccccn2)nc2c(C)c(Cl)ccc12	-66*
O=C(N/N=C(\c1ccccc1)c1ccccn1)c1cccc([N+](=O)[O-])c1	99
O=C(NC(c1ccccc1)c1cc(Cl)c2cccnc2c1O)c1cccnc1 (configuration not stated)	100
Cc1cc(C)nc(SCC(=O)N2CCc3ccccc32)n1	-78*
Cc1ccc(/C(N)=N/OC(=O)/C=C/c2ccccc2)cc1	-63*
Cc1c(OCC(=O)Nc2cccnc2)ccc2c3c(c(=O)oc12)CCC3	58
COc1cccc(N(C(=O)c2nc3nccc(C)n3n2)c2nc3ccccc3s2)c1	-185*
O=C(NN=C1CCCC1)c1ccn[nH]1	-77*
Clc1ccc(OCCSc2ncccn2)c(Br)c1	-114*
N#CC1=C(N)OC2=C(CC/C2=C\c2ccccc2)C1c1ccccc1 (configuration not stated)	-63*
CCCNC(=O)c1cc(Cl)c(NC(=O)C2=CSCCO2)cc1OC	-136*
CCN(CC)CCN1C(=O)c2oc3ccccc3c(=O)c2C1c1ccc(F)cc1 (configuration not stated)	-70*
Cc1ccccc1N=CC1=C(O)c2ccccc2C1=O	-138*
Cc1ccc(-c2nc(N)n(C(=O)c3cccnc3)n2)cc1	-77*
COc1cccc(/C=N/Nc2ccc(C(=O)O)cc2)c1O	113
Cc1cccc(/C=C(\c2nc3ccccc3[nH]2)S(=O)(=O)c2ccccc2)c1	-118*
COc1ccccc1-n1c(C)cc(/C=C2\C(=N)N3N=C(CC(=O)N4CCOCC4)SC3=NC2=O)c1C	-72*
Cn1c(=O)n(C)c2cc(NC(=O)CCl)ccc21	-180*
CC(C)(C)N1C(=O)c2ccc(C(=O)Nc3nccs3)cc2C1=O	-156*
Cc1ccc(-c2ccc(C3C(C#N)=C(N)Oc4n[nH]c(C)c43)o2)cc1 (configuration not stated)	-107*
Cc1ccc(-c2nnc(N(C)C(=O)c3ccncc3)s2)cn1	-77*
CC(C)c1c(O)cc(-c2ccncc2)n(-c2ccc(Cl)cc2)c1=O	37
C/C(=C\C(=S)Nc1ccccc1)Nc1ccc2ccccc2c1	-94*
O=C(Nc1cc(S(=O)(=O)N2CCCCC2)ccc1Cl)c1ccccc1NS(=O)(=O)c1ccc(F)cc1	63
SMILES	aSyn UTR act
COc1cccc(Nc2nc(-c3ccc4c(c3)OCCO4)cs2)c1	-227*
COc1ccccc1C(=O)O/N=C(\N)c1ccccc1Cl	-139*
CC(=O)Nc1ccc2nc(-c3cccs3)[nH]c2c1	-110*
CCN(CC)S(=O)(=O)c1ccc(NC(=O)c2ccccn2)cc1	-120*
O=C(Nc1nccs1)c1ccc(COc2ccc(F)cc2)o1	-97*
COc1ccc(/C=C2/SC(=S)N(CCCC(=O)Nc3ccc(O)cc3)C2=O)cc1	68
COc1ccc(F)cc1CN1CCN(c2ncnc3scc(-c4ccccc4)c23)CC1	98
Cc1cccc(-c2nnc(NC(=O)c3cccs3)s2)c1	-113*
